From ChEMBL document CHEMBL3433997, “St. Jude Leishmania screening dataset” (2016)

Each compound was assayed against Glucose transporter (Leishmania mexicana) (UniProt O61059) (assay: ST_JUDE_LEISH: Cytotoxicity at 2uM final concentration against transgenic Leishmania Mexicana promastigotes LmGT2 that are glucose transport deficient and complemented with the L. Mexicana glucose transporter 2. Activity is measured by DNA content using SYBR green in vitro).
Assay type: functional

Compared with O=C(Nc1cccc(Cl)c1N1CCOCC1)C(Cl)(Cl)Cl, CC(C)(C)c1ccc(S(=O)(=O)Nc2ccccc2N2CCOCC2)cc1 is lower in inhibition: 1.03% for the first, 0.2% for the second.

Compared with Cn1cncc1C(=O)Nc1ccc(-c2ccc(-c3nc4cc(C(F)(F)F)ccc4[nH]3)cc2)cc1, NC(=O)c1cccc(C(=O)Nc2ccc(-c3cccc(-c4nc5cc(F)ccc5[nH]4)c3)cc2)c1 is lower in inhibition: 4.64% for the first, 0.23% for the second.

Compared with O=C(/C=C/c1ccc2ccccc2c1)NCC1(c2ccc(-c3ccccc3)cc2)CCOCC1, O=C(/C=C/c1ccc(Cl)cc1)Nc1ccc2nc(CN3CCCC3)ccc2c1 is higher in inhibition: 3.08% for the first, 5.54% for the second.

Compared with O=C(Nc1cccc(C2=NCCN2)c1)Nc1cccc(C2=NCCN2)c1, Cc1ccc(Cn2nc(Cl)c(N3CCNCC3)cc2=O)cc1NC(=O)Nc1ccc(-c2ccccc2)cc1 is higher in inhibition: 1.1% for the first, 6.75% for the second.

First: c1cc(CN2CCN(c3ccncc3)CC2)cc(-c2cccc(-c3nc4ccccc4[nH]3)c2)c1
Second: O=C(Nc1cccc(F)c1)N(Cc1ccc(-c2cccc(CN3CCNCC3)c2)cc1)C1CCN(Cc2ccccc2)CC1
The inhibition of the first is lower: 1.32% for the first, 6.85% for the second.

First: Cc1nc2nc(N)nc(N)c2c(C)c1Cc1ccc(N)cc1
Second: Cc1nc(-c2nc(NCc3ccncc3)ncc2-c2ccsc2)sc1C
The inhibition of the first is higher: 1.88% for the first, 0.31% for the second.

First: O=c1ccc2ccc(O)c(O)c2o1
Second: O=C(Nc1ccc(Cl)cc1)c1cc(Cl)cc2nc(C(F)(F)F)[nH]c12
The inhibition of the first is lower: 4.39% for the first, 9.44% for the second.

Compared with O=C(NCC(CCN1CCC(c2c[nH]c3ccccc23)CC1)c1ccccc1)Nc1ccc(Cl)c(Cl)c1 (stereo not given), COc1cccc(Nc2nc(C)cc(NC3CCN(Cc4ccccc4)CC3)n2)c1 is lower in inhibition: 2.16% for the first, 0.8% for the second.

Compared with O=C(Cc1ccc(NC(=O)c2ccc(O)c(-c3ccc(Cl)c(Cl)c3)c2)cc1)NCCc1ccc(Cl)c(Cl)c1, CN1CCN(c2cc(NC(=O)c3ccc(-c4ccc(Cl)cc4)cc3)ccc2Cl)CC1 is lower in inhibition: -0.6% for the first, -1.86% for the second.

Going from O=C(O[C@@H]1CN[C@H](C#Cc2cc3c(Nc4ccc5c(cnn5Cc5ccccc5)c4)ncnc3s2)C1)N1CCCC1 to Oc1ccc2nc(Nc3ccccc3)nc(NCCc3ccccc3)c2c1, the inhibition rises from -0.78% to 5.72%.

Going from Cc1ccc(/C=C/C(=O)NCCCCCN2CCCN(C(=O)Nc3ccc(Cl)c(Cl)c3)CC2)cc1 to CO/C(=C\C=C\c1cc2cc(Cl)c(Cl)cc2[nH]1)C(=O)NCCCN1CCN(c2cccc(OCC(=O)Nc3cccc(C(=O)c4ccccc4)c3)c2)CC1, the inhibition falls from 4.4% to 2.69%.

First: CC(C)c1ccc2c(c1)c(SC(C)(C)C)c(CC(C)(C)C#N)n2Cc1ccc(Cl)cc1
Second: COCCn1c(SC(C)C(=O)Nc2cc(C(F)(F)F)ccc2Cl)nc2ccccc2c1=O (stereo not given)
The inhibition of the first is lower: -0.23% for the first, -0.21% for the second.

Going from CC(=O)c1cccc(S(=O)(=O)NCCCNc2nc3cc(C)cc(C)c3cc2C#N)c1 to Cc1nnc2c(N(C(=O)NCCc3ccccc3)C(=O)NCCc3ccccc3)cc3cc(Cl)ccc3n12, the inhibition rises from -1.77% to 8.99%.

Going from COc1ccc(C2CC(=O)C3=C(C2)NC(C)=C(C(=O)OC(C)C)C3c2c(F)cccc2Cl)cc1OC (stereo not given) to COc1cc2c(cc1N1CCN(C)CC1)N(C(=O)Nc1ccc(-c3ccncc3)c(Cl)c1Cl)CC2, the inhibition falls from 0.75% to 0.64%.

Going from Cc1ccccc1C1CCN(C2CCC(NC(=O)c3cc(-c4ccc(Cl)cc4)cs3)CC2)CC1 (stereo not given) to Cc1cccc2nc(-c3ccc(-c4ccc(CN5CCC(CO)CC5)cc4)s3)[nH]c12, the inhibition rises from -2.52% to 0.87%.

Going from COCCN1CCC(C(=O)NCC(C)(C)c2nc(-c3ccc(Br)c(O)c3)c(-c3ccncc3)[nH]2)CC1 to CCOc1cc(C(=O)Nc2cccnc2)cc(Br)c1OCCC(C)C, the inhibition falls from 7.22% to -0.8%.

First: CCCCOc1ccc(-c2nc3ccccc3[nH]2)cc1
Second: CCCCCCOc1ccccc1C(=O)NCCOc1ccc(Cl)cc1
The inhibition of the first is higher: 2.74% for the first, -1.97% for the second.

First: CC(C)Cc1csc(NC(=O)C=Cc2ccco2)c1C(=O)O
Second: CCNc1cc(C(=O)N[C@@H](Cc2ccccc2)[C@H](O)CNC2CCC(C)(C)C2)cc(N2CCCCS2(=O)=O)c1 (stereo not given in full)
The inhibition of the first is lower: -0.08% for the first, 2.37% for the second.

Compared with CCCCCCCN1CC[C@@H](C[C@H](N)Cc2ccnc3ccc(OC)cc23)[C@@H](CC)C1, CCCCNC(=N)Nc1ccc(OCCCOc2ccc(NC(=N)NCCCC)cc2)cc1 is lower in inhibition: 0.03% for the first, 0.01% for the second.

First: CCc1c(CCNCCCCCCNCCc2ccc3c(c2C)OCO3)ccc2c1OCO2
Second: O=C(NC1CC1)c1ccc(Nc2nccc(-c3c(-c4cccc(NC(=O)c5c(F)cccc5F)c4)nn4ccccc34)n2)cc1
The inhibition of the first is higher: 10.6% for the first, 3.41% for the second.
